PubChem BioAssay (Tox21)
“And” between values parts separate entries of the source, which are not always exact repeats. Identical values can stand only once. Inconclusive results are not listed. A call without a number means that no potency is given here. A structure can be active in one record and inactive in another. The source made the active and inactive calls. Unless noted, the call rests on the fitted dose curve; in most records, active means well fitted curve in the direction sought with a large enough effect in the repeat runs; inconclusive means weak or mixed curves; inactive means no such curve, though single readings can be large; an effect the other way counts as inactive or inconclusive.

Columns and labels:
[1] = target: Aryl hydrocarbon receptor (Homo sapiens) (UniProt P35869); experiment: qHTS assay to identify small molecule that activate the aryl hydrocarbon receptor (AhR) signaling pathway (AID 743085); further: nearly all actives have a fitted effect of over 15% in size; further: potency means the concentration at half of the fitted maximal effect;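 on activation: HG2L7.5c1 human HepG2 liver cells with stably integrated DRE-driven firefly reporter; series mostly up to about 70 µM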
Aryl hydrocarbon receptor (Homo sapiens), sequence (P35869 whole entry, looked up): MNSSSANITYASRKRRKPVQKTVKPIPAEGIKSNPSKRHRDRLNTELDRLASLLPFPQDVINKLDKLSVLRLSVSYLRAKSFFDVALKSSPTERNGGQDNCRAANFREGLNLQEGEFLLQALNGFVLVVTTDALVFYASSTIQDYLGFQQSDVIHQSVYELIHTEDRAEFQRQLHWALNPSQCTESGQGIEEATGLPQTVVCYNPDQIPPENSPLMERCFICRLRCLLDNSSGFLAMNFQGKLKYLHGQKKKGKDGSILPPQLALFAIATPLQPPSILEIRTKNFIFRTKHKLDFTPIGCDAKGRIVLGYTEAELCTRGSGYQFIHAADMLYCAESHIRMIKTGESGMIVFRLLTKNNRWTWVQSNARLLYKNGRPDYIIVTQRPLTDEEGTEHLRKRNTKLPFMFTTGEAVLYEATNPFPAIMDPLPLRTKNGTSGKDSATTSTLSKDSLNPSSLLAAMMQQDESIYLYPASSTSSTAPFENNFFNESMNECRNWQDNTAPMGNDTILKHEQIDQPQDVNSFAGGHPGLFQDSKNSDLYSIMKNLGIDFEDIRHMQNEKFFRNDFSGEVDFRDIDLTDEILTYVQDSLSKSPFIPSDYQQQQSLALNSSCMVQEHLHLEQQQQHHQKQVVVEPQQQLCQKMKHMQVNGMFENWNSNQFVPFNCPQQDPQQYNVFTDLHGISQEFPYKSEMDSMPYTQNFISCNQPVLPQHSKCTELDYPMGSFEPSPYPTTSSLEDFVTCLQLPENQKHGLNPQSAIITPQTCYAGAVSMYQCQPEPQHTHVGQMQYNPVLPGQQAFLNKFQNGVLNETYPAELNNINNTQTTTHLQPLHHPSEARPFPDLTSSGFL
In short: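 A multiplexed format paired cell viability (CellTiter-Fluor fluorescence) with AhR-dependent luciferase output (ONE-Glo luminescence) in the same wells of HepG2 DRE-luc cells after 24 h compound exposure at 37C.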

[2] = qHTS assay to identify small molecule that activate the aryl hydrocarbon receptor (AhR) signaling pathway - cell viability counter screen (AID 743086); further: nearly all actives have a fitted effect of over 45% in size; further: potency means the concentration at half of the fitted maximal effect
In short: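 HepG2-AhR-luc (HG2L7.5c1) cells, 4000/well, treated 24 h at 37 C with compound; viability measured as CellTiter-Fluor fluorescence after 30 min in the same wells as the luciferase read.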

[3] = target: Peroxisome proliferator-activated receptor gamma (Homo sapiens) (UniProt P37231); experiment: qHTS assay to identify small molecule agonists of the peroxisome proliferator-activated receptor gamma (PPARg) signaling pathway (AID 743094; active means well fitted activation curve with a large enough effect in the signal ratio in the repeat runs, not every such curve was filed as active; the % refers to the signal ratio; further: potency means the concentration at half of the fitted maximal effect)
Peroxisome proliferator-activated receptor gamma (Homo sapiens), sequence (P37231 whole entry, looked up): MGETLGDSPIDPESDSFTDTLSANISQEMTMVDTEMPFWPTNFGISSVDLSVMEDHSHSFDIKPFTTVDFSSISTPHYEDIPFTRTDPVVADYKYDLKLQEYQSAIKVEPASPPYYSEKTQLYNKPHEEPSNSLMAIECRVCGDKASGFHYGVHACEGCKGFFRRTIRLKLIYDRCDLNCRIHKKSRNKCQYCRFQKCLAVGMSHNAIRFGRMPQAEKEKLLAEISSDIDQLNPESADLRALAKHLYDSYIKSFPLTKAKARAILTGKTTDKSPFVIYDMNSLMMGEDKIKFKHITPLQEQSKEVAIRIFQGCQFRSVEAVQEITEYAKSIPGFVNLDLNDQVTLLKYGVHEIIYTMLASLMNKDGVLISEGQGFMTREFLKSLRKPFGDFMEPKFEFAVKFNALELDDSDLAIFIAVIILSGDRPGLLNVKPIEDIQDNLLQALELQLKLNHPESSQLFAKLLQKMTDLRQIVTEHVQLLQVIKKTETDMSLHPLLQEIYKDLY
In short: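 GeneBLAzer PPARg UAS-bla HEK293H cells were plated, rested 5 h, then exposed to compounds for 17 h at 37C. Beta-lactamase activity was read by LiveBLAzer B/G FRET substrate fluorescence after 1 h at room temperature.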

[4] = qHTS assay to identify small molecule antagonists of the peroxisome proliferator-activated receptor gamma (PPARg) signaling pathway - cell viability counter screen (AID 743194); further: nearly all actives have a fitted effect of over 55% in size
In short: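 Cytotoxicity counter screen in PPARg-bla HEK293H cells, same wells as reporter assay. Compounds plus 50 nM rosiglitazone (final) for 17 h at 37 C, then viability read by CellTiter-Glo luminescence.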

[5] = qHTS assay for small molecule agonists of the antioxidant response element (ARE) signaling pathway - cell viability counter screen (AID 743203; calls by dose curve; further: nearly all actives have a fitted effect of over 55% in size)
In short: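 ARE-bla HepG2 cells were plated, rested 5 h at 37C/5% CO2, then exposed to compounds in DMSO for 16 h. Viability was read as CellTiter-Glo luminescence after 30 min at room temperature, in the same wells as the ARE screen.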

[6] = qHTS assay for small molecule activators of the heat shock response signaling pathway - cell viability counter screen (AID 743209); further: nearly all actives have a fitted effect of over 50% in size
In short: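 HSE-bla HeLa cells plated overnight, then exposed to Tox21 compounds (23 nL in DMSO) for 5 h at 37 C. After the bla reporter read, CellTiter-Glo was added in the same wells and luminescence read after 30 min at room temperature.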

[7] = qHTS assay for small molecule activators of the heat shock response signaling pathway (AID 743210; active means well fitted activation curve with a large enough effect in the signal ratio in the repeat runs, with a control signal flat, not every such curve was filed as active; the % refers to the signal ratio; further: potency means the concentration at half of the fitted maximal effect; on activation: series mostly up to about 63 µM)
In short: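 HSE-bla HeLa cells (beta-lactamase reporter under heat shock response elements), plated overnight, then exposed to compounds 5 h at 37 C; LiveBLAzer B/G FRET substrate added, 2.5 h at room temperature, fluorescence intensity read.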

[8] = qHTS assay to identify small molecule agonists of the peroxisome proliferator-activated receptor delta (PPARd) signaling pathway - cell viability counter screen (AID 743211); further: nearly all actives have a fitted effect of over 55% in size; further: potency means the concentration at half of the fitted maximal effect
In short: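 Tox21 library compounds, delivered in DMSO, were incubated 17 h with PPARd-bla HEK293H cells; cytotoxicity was taken from CellTiter-Glo luminescence read 30 min after reagent addition.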

[9] = qHTS assay to identify small molecule antagonists of the peroxisome proliferator-activated receptor delta (PPARd) signaling pathway - cell viability counter screen (AID 743213); further: nearly all actives have a fitted effect of over 50% in size
In short: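 Viability counter-screen, qHTS format: PPARd-bla HEK293H, L165041 300 nM final, 17 h compound exposure at 37 C, CellTiter-Glo luminescence after 30 min RT.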

[10] = qHTS assay to identify small molecule agonists of the farnesoid-X-receptor (FXR) signaling pathway - cell viability counter screen (AID 743218); further: nearly all actives have a fitted effect of over 45% in size; further: potency means the concentration at half of the fitted maximal effect
In short: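 FXR-UAS-bla HEK 293T cells exposed to compounds for 16 h at 37C. Cytotoxicity read in the same wells by CellTiter-Glo luminescence after 30 min at room temperature, following the beta-lactamase FRET read.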

[11] = qHTS assay to identify small molecule antagonists of the farnesoid-X-receptor (FXR) signaling pathway - cell viability counter screen (AID 743221; active means well fitted cell-killing curve with a large enough effect in the repeat runs, not every such curve was filed as active; further: nearly all actives have a fitted effect of over 50% in size)
In short: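 Cytotoxicity is taken from ATP luminescence (CellTiter-Glo, 30 min, room temperature) in FXR-bla HEK 293T cells previously incubated 16 h at 37 C with compound and chenodeoxycholic acid at 50 uM final.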

[12] = target: Vitamin D3 receptor (Homo sapiens) (UniProt P11473); experiment: qHTS assay to identify small molecule agonists of the vitamin D receptor (VDR) signaling pathway (AID 743222; calls by dose curve)
Vitamin D3 receptor (Homo sapiens), sequence (P11473 whole entry, looked up): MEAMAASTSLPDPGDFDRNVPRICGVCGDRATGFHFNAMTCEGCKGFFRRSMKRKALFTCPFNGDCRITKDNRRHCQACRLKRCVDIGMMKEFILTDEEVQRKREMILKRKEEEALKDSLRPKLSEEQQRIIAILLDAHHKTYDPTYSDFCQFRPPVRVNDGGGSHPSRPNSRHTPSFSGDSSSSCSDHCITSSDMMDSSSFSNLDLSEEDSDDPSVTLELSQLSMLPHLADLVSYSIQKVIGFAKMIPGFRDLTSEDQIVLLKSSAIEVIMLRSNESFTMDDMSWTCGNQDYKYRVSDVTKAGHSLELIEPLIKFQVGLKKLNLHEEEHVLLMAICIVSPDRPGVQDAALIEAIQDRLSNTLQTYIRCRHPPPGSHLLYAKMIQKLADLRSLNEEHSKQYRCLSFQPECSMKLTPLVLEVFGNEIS
In short: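 VDR-bla cells plated 4 h at 37 C, then exposed to compounds for 16 h at 37 C. Beta-lactamase reporter activity measured by fluorescence after 2 h room-temperature loading with LiveBLAzer B/G FRET substrate.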

[13] = target: Vitamin D3 receptor (Homo sapiens) (UniProt P11473); experiment: qHTS assay to identify small molecule antagonists of the vitamin D receptor (VDR) signaling pathway (AID 743223; active means well fitted inhibition curve with a large enough effect in the signal ratio in the repeat runs, not every such curve was filed as active; the % refers to the signal ratio)
In short: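 Quantitative HTS in VDR-bla reporter cells stimulated with 1alpha,25-dihydroxyvitamin D3, 3 nM final. Compound exposure 16 h, 37C, 5% CO2. Read-out: beta-lactamase FRET substrate fluorescence, 2 h RT.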

[14] = qHTS assay to identify small molecule agonists of the vitamin D receptor (VDR) signaling pathway - cell viability counter screen (AID 743224); further: series mostly up to about 63 µM; nearly all actives have a fitted effect of over 50% in size
In short: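 VDR-bla cells, 4 h after plating, exposed to compounds for 16 h at 37C; viability then read in the same wells as CellTiter-Glo luminescence after 30 min at room temperature, following the bla FRET read.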

[15] = target: Peroxisome proliferator-activated receptor delta (Homo sapiens) (UniProt Q03181); experiment: qHTS assay to identify small molecule agonists of the peroxisome proliferator-activated receptor delta (PPARd) signaling pathway (AID 743212; calls by dose curve)
Peroxisome proliferator-activated receptor delta (Homo sapiens), sequence (Q03181 whole entry, looked up): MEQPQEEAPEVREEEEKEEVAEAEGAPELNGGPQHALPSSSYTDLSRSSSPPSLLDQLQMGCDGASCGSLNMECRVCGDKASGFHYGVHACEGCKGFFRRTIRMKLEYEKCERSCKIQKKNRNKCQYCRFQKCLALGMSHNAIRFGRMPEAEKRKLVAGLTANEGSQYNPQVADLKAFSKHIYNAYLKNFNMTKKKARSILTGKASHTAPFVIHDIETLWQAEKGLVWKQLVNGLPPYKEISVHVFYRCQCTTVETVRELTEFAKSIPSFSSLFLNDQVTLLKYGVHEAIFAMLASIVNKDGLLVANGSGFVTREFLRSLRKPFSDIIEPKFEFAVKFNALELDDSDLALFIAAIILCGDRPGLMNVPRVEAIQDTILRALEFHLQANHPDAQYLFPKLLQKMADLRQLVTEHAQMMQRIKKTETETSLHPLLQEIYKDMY
In short: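 GeneBLAzer UAS-bla HEK293H cells carrying a PPARδ construct were exposed to compounds at 37 °C. Beta-lactamase activity was read by FRET fluorescence after 2 h at room temperature with LiveBLAzer B/G substrate.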

[16] = target: Peroxisome proliferator-activated receptor delta (Homo sapiens) (UniProt Q03181); experiment: qHTS assay to identify small molecule antagonists of the peroxisome proliferator-activated receptor delta (PPARd) signaling pathway (AID 743215; active means well fitted inhibition curve with a large enough effect in the signal ratio in the repeat runs, not every such curve was filed as active; the % refers to the signal ratio;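 further: cells stimulated with agonist L165041 at 300 nM final during compound exposure; series mostly up to about 62 µM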)
In short: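 PPARd-bla HEK293H cells (UAS-bla reporter) preincubated 5 h, then given compound plus 300 nM final L165041 agonist for 17 h at 37 C. Beta-lactamase activity read by LiveBLAzer B/G FRET substrate fluorescence after 2 h at room temperature.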

[17] = target: Bile acid receptor (Homo sapiens) (UniProt Q96RI1); experiment: qHTS assay to identify small molecule antagonists of the farnesoid-X-receptor (FXR) signaling pathway (AID 743217; active means well fitted inhibition curve with a large enough effect in the signal ratio in the repeat runs, not every such curve was filed as active; the % refers to the signal ratio)
Bile acid receptor (Homo sapiens), sequence (Q96RI1 whole entry, looked up): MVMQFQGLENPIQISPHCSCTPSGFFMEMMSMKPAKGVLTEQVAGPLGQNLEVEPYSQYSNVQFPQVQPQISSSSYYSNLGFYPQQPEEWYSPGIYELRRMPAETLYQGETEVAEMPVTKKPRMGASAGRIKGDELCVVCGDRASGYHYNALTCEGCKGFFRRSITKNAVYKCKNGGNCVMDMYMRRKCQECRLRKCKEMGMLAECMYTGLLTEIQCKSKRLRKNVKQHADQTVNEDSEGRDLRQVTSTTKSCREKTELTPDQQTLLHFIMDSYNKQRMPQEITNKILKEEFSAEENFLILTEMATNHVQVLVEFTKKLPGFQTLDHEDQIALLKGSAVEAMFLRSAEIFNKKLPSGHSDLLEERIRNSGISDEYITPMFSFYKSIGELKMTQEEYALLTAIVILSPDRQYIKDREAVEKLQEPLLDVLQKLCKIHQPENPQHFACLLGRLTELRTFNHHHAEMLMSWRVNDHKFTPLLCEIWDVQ
In short: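 FXR-UAS-bla HEK 293T cells (beta-lactamase reporter) given compound plus chenodeoxycholic acid (50 uM final), 16 h at 37C. LiveBLAzer B/G FRET substrate added for 2 h at room temperature; fluorescence read.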

[18] = target: Bile acid receptor (Homo sapiens) (UniProt Q96RI1); experiment: qHTS assay to identify small molecule agonists of the farnesoid-X-receptor (FXR) signaling pathway (AID 743220; active means well fitted activation curve with a large enough effect in the signal ratio in the repeat runs, not every such curve was filed as active; the % refers to the signal ratio)
In short: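 Beta-lactamase reporter under UAS control in GeneBLAzer FXR HEK 293T cells (5000/well) measured with LiveBLAzer FRET substrate after 2 h at room temperature. Compound exposure lasted 16 h at 37C.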

[19] = target: Peroxisome proliferator-activated receptor gamma (Homo sapiens) (UniProt P37231); experiment: qHTS assay to identify small molecule antagonists of the peroxisome proliferator-activated receptor gamma (PPARg) signaling pathway (AID 743191; calls by dose curve; further: nearly all actives have a fitted effect of over 30% in size; further: potency means the concentration at half of the fitted maximal effect)
In short: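 GeneBLAzer PPARg UAS-bla HEK293H cells, 5 h post-plating, exposed to compounds 17 h at 37C. LiveBLAzer B/G FRET substrate added for 1 h at room temperature; beta-lactamase reporter read by fluorescence intensity.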

[20] = qHTS assay for small molecule agonists of the antioxidant response element (ARE) signaling pathway (AID 743202; active means well fitted activation curve with a large enough effect in the signal ratio in the repeat runs, not every such curve was filed as active; the % refers to the signal ratio; further: potency means the concentration at half of the fitted maximal effect)
In short: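 ARE-bla HepG2 cells (beta-lactamase reporter under the antioxidant response element), plated 5 hours, then exposed to compounds 16 hours at 37 C. LiveBLAzer B/G FRET substrate added for 2 hours at room temperature; fluorescence intensity read.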

Compound	Potency [1]	Potency [2]	Potency [3]	Potency [4]	Potency [5]	Potency [6]	Potency [7]	Potency [8]	Potency [9]	Potency [10]	Potency [11]	Potency [12]	outcome [13]	Potency [14]	Potency [15]	Potency [16]	Potency [17]	Potency [18]	Potency [19]	Potency [20]
O=P(O)(OCc1ccccc1)OCc1ccccc1	inactive	inactive	inactive	inactive	inactive	inactive	inactive	inactive	inactive	inactive	inactive	inactive	inactive	inactive						
Nc1ccc(N)c2c1C(=O)c1ccccc1C2=O	6.11 µM (active)	21.7 µM (active)	inactive	inactive	inactive	inactive	inactive	inactive	inactive		inactive	inactive	inactive	inactive	inactive	inactive				
COc1ccc(C)cc1[N+](=O)[O-]	inactive	inactive	inactive	inactive	inactive	inactive	inactive	inactive	inactive	inactive	inactive	inactive		inactive			inactive			
CCCCCCCCCCCCCCCCOS(=O)(=O)O	inactive	inactive	inactive	inactive		inactive				inactive	inactive	inactive	inactive					inactive		
CN(C)CCCN1c2ccccc2Sc2ccccc21	inactive	inactive	inactive				inactive			13.3 µM (active)		inactive			inactive		inactive	inactive		
O=C(c1ccc(F)cc1)C1CCN(CCn2c(=S)[nH]c3ccccc3c2=O)CC1	inactive	inactive		inactive			19.6 µM (active)			inactive									inactive	
CC1=CC=C(C(C)C)CC1	inactive	inactive	inactive		inactive	inactive	inactive		inactive	inactive	inactive			inactive						inactive
CCOc1ccc(O)cc1	inactive	inactive		inactive	inactive	inactive		inactive	inactive	inactive	inactive	inactive	inactive		inactive	inactive			inactive	61.1 µM (active)
CC(=O)[O][Al][O]C(C)=O	inactive	inactive		inactive	inactive	inactive		inactive		inactive	inactive			inactive						inactive
CN(C)c1ccc(C(c2ccccc2)c2ccc(N(C)C)cc2)cc1	inactive	inactive		inactive	inactive	inactive	inactive	inactive	inactive	inactive	inactive	inactive	inactive	inactive						inactive
O=C(O)c1ccco1	inactive	inactive	inactive		inactive		inactive	inactive		inactive	inactive	inactive	inactive	inactive						inactive
C=C(C)C(=O)OCCO	inactive	inactive	inactive	inactive		inactive	inactive			inactive	inactive	inactive	inactive	inactive	inactive	inactive	inactive	inactive		
CCCCc1nc2cccnc2n1Cc1ccc(-c2ccccc2-c2nnn[nH]2)cc1	inactive	inactive	5.49 µM (active)	inactive	inactive			inactive	inactive	inactive	inactive	inactive		inactive						
NCc1ccccc1Sc1ccccc1CO	inactive	inactive	inactive	inactive	inactive	inactive	inactive	inactive	inactive	inactive	inactive	inactive	inactive	inactive						
N=c1ccn2c(n1)O[C@H]1[C@H](O)[C@@H](CO)O[C@H]12	inactive	inactive	inactive	inactive	inactive	inactive	inactive	inactive	inactive	inactive	inactive	inactive	inactive	inactive						
Clc1ccc(Cn2c(CN3CCCC3)nc3ccccc32)cc1	inactive	inactive	inactive	inactive	inactive	inactive		29.8 µM (active)					inactive	inactive						
Cc1ncc(CO)c(C=O)c1O	inactive	inactive	inactive	inactive	inactive	inactive		inactive	inactive	inactive	inactive	inactive	inactive	inactive	inactive	inactive				
CC(=O)OC[C@H]1O[C@@H](n2ncc(=O)[nH]c2=O)[C@H](OC(C)=O)[C@@H]1OC(C)=O	inactive	inactive		inactive	inactive	inactive		inactive	inactive	inactive		inactive		inactive	inactive			inactive	0.841 µM (active)	inactive
OCc1cc(C(O)CNCCCCCCOCCCCc2ccccc2)ccc1O (stereo unspecified)	26.6 µM (active) and inactive	26.6 µM (active) and 13.3 µM (active)		inactive				26.6 µM (active)			inactive			inactive		inactive		inactive	inactive	
